Only some compounds are listed: those with a hit (about 8.2% of all), similar ones and a draw of the others.
MCF10A rereplic = inducers of DNA re-replication in MCF 10A breast cells. MCF 10A DNA re-replication, Hoechst nuclear intensity, 48 h. Potency, µM (highest dose often 46.1 µM), without a hit: at the highest dose activity, positive = re-replication, usual class: activators. actives 2.9% (n = 350,000); note: % of control where 0% means no effect; nearly all actives have a fitted effect of over 50% in size
SW480 rereplic = DNA re-replication induction in SW480 cells. SW480 DNA re-replication, Hoechst DNA content imaging, 48 h. Potency, µM (titrated, usually from 46.1 µM), for inactives: top-dose re-replication activation, hits mostly activators. actives 1.8% (n = 340,000). AID 624297; note: % of control where 0% means no effect; nearly all actives have a fitted effect of over 55% in size
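Compounds, transferred as 23 nL by pin tool, were incubated with cells for 48 hr; DNA content per nucleus was then quantified by Hoechst staining and fluorescence plate imaging.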
ELG1 DNA repair = blocks ELG1-dependent DNA repair in HEK293T cells | HEK293T ELG1-luciferase reporter, luminescence, 16 h; DNA damage induced by 5-fluorouridine | Potency, µM (titrated, usually from 46.1 µM), for inactives: at the top dose activity change, negative = inhibition, actives largely listed as inhibitors | actives 2.3% (n = 330,000) | AID 504467; note: % is set by controls: 0 for no effect and ±100 for the full control effect; nearly all actives have a fitted effect of over 55% in size
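5-Fluorouridine DNA damage + compound/DMSO, 2,000 cells/well, 16 h, 37 °C/5% CO2. ONE-Glo, 30 min RT, luminescence. Readout = decrease in reporter signal.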
KB-V1 cytotox = KB-V1 MDR subline cytotoxicity; KB-V1 MDR cells viability, CellTiter-Glo, 72 h; Potency, µM (series often up to 46.1 µM), hits mostly cytotoxic; actives 3.4% (n = 400,000); AID 1347076; note: % is set by controls: 0 for no effect and ±100 for the full control effect; nearly all actives have a fitted effect of over 60% in size
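Drug-selected KB-V1 cells, grown in DMEM lacking phenol red with 10% FBS, receive compound titrations; after three days at 37 degrees C, surviving cell ATP is quantified by CellTiter-Glo luminescence and responses normalized and curve-fitted.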
KB-3-1 tox = kills parental KB-3-1 adenocarcinoma cells | KB-3-1 viability, CellTiter-Glo ATP luminescence, 72 h | Potency, µM (series often up to 46.1 µM), most hits filed as cytotoxic | actives 1.4% (n = 400,000) | AID 1347075; note: % is set by controls: 0 for no effect and ±100 for the full control effect; nearly all actives have a fitted effect of over 60% in size
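Here the drug-naive KB-3-1 line serves as comparator for MDR sub-line selectivity; cells received compound titrations, 72 h at 37 °C, then CellTiter-Glo readout.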
An asterisk follows results filed as active; i = inactive; u = inconclusive; x = not tested or not shown; ! = not confirmed by another sample; [ ] = dose if it differs, or a comment. Calls come from the whole dose curve; as a rule, active = well fitted curve in the direction sought with a large enough effect; inconclusive = small, poorly fitted or top-dose-only effect, or another doubt; inactive = no such curve, though single readings can be large; an effect the other way counts as inactive or inconclusive. Potency is the fitted concentration of half-maximal effect.

SMILES | MCF10A rereplic | SW480 rereplic | ELG1 DNA repair | KB-V1 cytotox | KB-3-1 tox
O=C(CSc1ccc(-c2ccco2)nn1)Nc1ccccc1 | 0% | -11% | u | 18µM* | i
O=C1c2ccccc2-c2c1nc1c([n+]2[O-])CCCC1 | -2% | -3% | u | i | i
COc1cc(CN2CC(C)OC(C)C2)cc(OC)c1 (centres undefined) | -4% | u | x | i | i
CCN(CC)CCO[C@H]1CC[C@@]2(C)C(=CC[C@@H]3[C@H]2CC[C@]2(C)C(=O)CC[C@H]32)C1 | 12% | -4% | x | x | x
CCC(=O)Nc1ccc(C(=O)NNC(=O)c2cc([N+](=O)[O-])cc([N+](=O)[O-])c2)cc1 | 11% | -39% | 2% | i | i
Cc1cc(/C=C2\C(=O)NC(=O)N(c3ccc(Cl)cc3)C2=O)c(C)n1-c1sc2c(c1C#N)CCCC2 | 25% | 7% | 16% | i | i
CC(=O)O[C@H]1CC[C@H]2[C@@H]3CCC4=CC(=O)CCC4=C3C=C[C@]12C | 10% | 1% | x | x | x
NC(N)=N/N=C/c1ccc(N2CCOCC2)cc1 | u | 6.5µM* | -14% | i | u
O=C(CN1CCOCC1)c1cccc([N+](=O)[O-])c1 | x | x | x | i | u
COc1ccc(CNC(=O)/C=C/c2ccc3[nH]cc(CCN(C)C)c3c2)cc1 | 7% | 3.2µM* | 10% | i | i
COc1ccc(CCNC(=O)c2c(N)n(CCN3CCOCC3)c3nc4ccccc4nc23)cc1 | u | 16µM* | u | u | u
O=S(c1ccccc1)c1ccccc1 | -22% | -3% | x | i | i
Cc1ccc(-c2cc(C(F)F)n3ncc(C(=O)N4CCc5ccccc5C4)c3n2)cc1 | u | 18µM* | -12% | u | i
Cc1cc(NC(=O)COC(=O)c2c(C)nn(Cc3ccccc3)c2C)no1 | 0% | 3%[9.22 µM] | -8% | u | u
CCCCn1c(NS(=O)(=O)c2ccccc2)c(C(=O)OCC)c2nc3ccccc3nc21 | 6.5µM* | 16µM* | -19% | u | i
Cc1nn(Cc2ccccc2)c(C)c1C(=O)OCC(=O)Nc1ccccc1SCC#N | -1% | -4% | u | 7.3µM* | i
COc1ccc(C(=O)CN2CCOCC2)cc1 | x | x | x | i | i
CCOC(=O)[C@]12Cc3cc(OC)ccc3[C@H]1N(CCC(=O)OC)C(=O)c1cc(OC)ccc12 | x | x | x | u | 5.2µM*
C[C@]12CC[C@H](OS(=O)(=O)O)CC1=CCC1C2CC[C@]2(C)C(=O)CC[C@@H]12 (some centres undefined) | -3% | -1% | x | x | x
OCCNc1c2c(nc3ccccc13)CCCC2 | -6% | -3% | -19% | i | i
CCN(CCCl)c1cc(CN(C)C)cc(NC(=O)c2ccc(C(=O)Nc3cc(CN(C)C)cc(N(CC)CCCl)c3)cc2)c1 | 14% | u | x | i | 0.52µM*
N[C@H]1C[C@H]1c1ccccc1 | 0% | -6% | x | x | x
CN1C(=S)CN=C(c2ccccc2)c2cc(Cl)ccc21 | 1% | -4% | x | x | x
Cc1ccc(NP(=O)(Oc2ccccc2F)Oc2ccccc2F)cc1 | 18µM* | u | u | u | i
CCOC(=O)c1sc(/N=C/c2c(O)n(-c3cccc(C)c3)c(=O)[nH]c2=O)c(C#N)c1C | u | 2% | u | 21µM* | i
SMILES | MCF10A rereplic | SW480 rereplic | ELG1 DNA repair | KB-V1 cytotox | KB-3-1 tox
O=[N+]([O-])c1cc(C(F)(F)F)c(Cl)c([N+](=O)[O-])c1Nc1ncc(C(F)(F)F)cc1Cl | x | x | x | u | 1.5µM*
COc1cc(C2C(C#N)=C(N)Oc3cc(O)ccc32)cc(OC)c1OC (centres undefined) | 1% | -1% | u | u | 2.9µM*
Cc1ccc(N2C(=O)NC(=O)/C(=C\c3cccn3C(C)(C)C)C2=O)cc1 | 9% | u | 9% | i | i
CN(C)c1ccccc1 | x | x | x | i | i
CC(=O)Nc1ccccc1C(=O)OCC(=O)c1ccc2ccccc2c1 | 1% | -3% | u | 15µM* | i
O=C(Nc1ccc(C(F)(F)F)cc1)c1cccn(Cc2ccc3c(c2)OC(F)(F)O3)c1=O | u | -8% | 0% | 2.9µM* | 8.2µM*
CCCCn1c(NC(=O)c2ccc(Br)o2)c(C(=O)OCC)c2nc3ccccc3nc21 | 18µM*! | 16µM*! | u | i | i
O=C1CCCCC1 | 6% | -40% | 16% | i | i
CCOC(=O)[C@]12Cc3cc(Cl)ccc3[C@H]1N(C1CCCCC1)C(=O)c1ccccc12 | x | x | x | u | 1.6µM*
O=[N+]([O-])c1cccc(CN2CCN(Cc3ccc(Br)cc3)CC2)c1 | 9.2µM* | -15% | u | i | u
Brc1nc(-c2ccccc2)nc(-c2ccccc2)c1Br | u | -7% | x | u | i
CCOC(=O)c1c(-n2c(C)cc(C=C3C(=O)NC(=O)NC3=O)c2C)sc2c1CCCC2 | u | 29% | -2% | u | u
CCCC(=O)Nc1ccc(N2CCN(CC)CC2)c(Cl)c1 | -10% | 5% | -1% | u | i
O=C1NC(=O)N(Cc2ccccc2)C(=O)/C1=C\C=C\c1ccco1 | 12µM* | -18% | u | u | i
C=CC[N+]1(C)CCC23c4c5ccc(O)c4O[C@H]2C(=O)CC[C@@]3(O)C1C5 (some centres undefined) | 0% | 10% | x | x | x
C[C@](O)(CS(=O)(=O)c1ccc(F)cc1)C(=O)Nc1ccc(C#N)c(C(F)(F)F)c1 | 7% | 2% | x | x | x
N[C@@H](Cc1ccc(N(CCCl)CCCl)cc1)C(=O)O | u | u | 9% | i | i

Source: PubChem (National Center for Advancing Translational Sciences (NCATS))
